# Experimental data from article PMC4081100, “A DNA-binding-site landscape and regulatory network analysis for NAC transcription factors in Arabidopsis thaliana”.
# Target: T1, GST-ANAC092(1-176) (Arabidopsis thaliana, UniProt Q9FKA0 1-176)
# T1 sequence: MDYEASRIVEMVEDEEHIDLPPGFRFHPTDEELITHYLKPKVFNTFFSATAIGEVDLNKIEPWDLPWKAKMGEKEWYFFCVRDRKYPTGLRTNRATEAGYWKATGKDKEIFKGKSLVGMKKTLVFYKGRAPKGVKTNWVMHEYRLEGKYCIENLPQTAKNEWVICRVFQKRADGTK
# Assay: universal protein binding microarray (PBM); transcription factors of Arabidopsis thaliana; high values mean tight binding
# Settings: protein: recombinant; tags: GST; chain copies: 2; dsDNA, one strand shown
# Procedure, shortened: (§1)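 Cells were induced to make GST-tagged NAC-domain, full-length or DNA-binding-domain proteins, and zinc acetate was added for zinc-finger proteins. These proteins were purified on glutathione–Sepharose 4B, quantified by A280 or anti-GST western blot, and applied in duplicate at 200 to 500 nM final to custom all-10-mer Agilent 4 × 180K arrays that primer extension had made double-stranded. Binding is given as the normalised enrichment score (E-score) for scored gapped and ungapped 8-mers.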
row,Sequence,binding signal [E-score]
1,ACAGTCAA,0.141
2,GCACTCAA,0.391
3,CTACGCCA,0.283
4,ACTCAACC,0.366
5,ACGCCACG,0.382
6,TGAGGAAA,0.0937
7,CACGCTAG,0.389
8,CTTTTGAC,0.158
9,ATCGCGTG,0.382
10,ACTAGTCA,0.0862
11,GAGGAAAC,0.0974
12,TACGCGAA,0.268
13,ATTGACCA,0.0698
14,CTAAGGAA,0.125
15,GTATTGAC,0.0776
16,AAGGAAGC,0.219
17,GCACGCGA,0.287
18,ACGCGATC,0.314
19,AGGAAATC,0.0998
20,AAGTCAAA,0.0569
21,ACACGACT,0.104
22,ACGGCAGT,0.207
23,CTGGCGTA,0.371
24,CACACGCC,0.396
25,CACGCCAG,0.385
26,ACGCCACC,0.456

# Target: GST-NTL6(1-168) (Arabidopsis thaliana, UniProt Q9SCK6 1-168)
# Sequence (Q9SCK6 1-168): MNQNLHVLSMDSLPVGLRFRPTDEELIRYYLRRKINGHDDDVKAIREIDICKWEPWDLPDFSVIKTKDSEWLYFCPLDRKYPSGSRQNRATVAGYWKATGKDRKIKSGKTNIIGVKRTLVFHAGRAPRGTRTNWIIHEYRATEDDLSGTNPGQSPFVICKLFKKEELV
# Assay: as above
# Settings: protein: recombinant; tags: GST; chain copies: 2; dsDNA, one strand shown
# Procedure, shortened: as §1
row,Sequence,binding signal [E-score]
1,ATTTCCTC,0.148
2,AGGAAACC,0.0999
3,GCTAAGGA,0.41
4,ACCTTACC,0.306
5,TGAGGAAA,0.106
6,GGAGGGAA,0.0867
7,CTTTTGAC,0.0997
8,AAAGGTAA,0.262
9,CTAAGGAA,0.47
10,AAGGAAGC,0.43
11,GGGGGTAA,0.147
12,AGGAAATC,0.102
13,AAGTCAAA,0.135
14,AGGTAAGG,0.27
15,GCTAAGCA,0.411
16,AAGACCAA,0.18

# Target: T2, GST-ANAC019 NAC domain (Arabidopsis thaliana, UniProt Q9C932 14-162)
# T2 sequence: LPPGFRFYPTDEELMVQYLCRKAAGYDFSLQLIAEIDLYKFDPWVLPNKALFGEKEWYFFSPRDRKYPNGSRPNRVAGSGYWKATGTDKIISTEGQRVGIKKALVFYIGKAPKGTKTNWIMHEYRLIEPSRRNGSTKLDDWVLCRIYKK
# Assay: as above
# Settings: protein: recombinant; tags: GST; chain copies: 2; dsDNA, one strand shown
# Procedure, shortened: as §1
row,Sequence,binding signal [E-score]
1,ACGCCACG,0.147
2,GGAGGGAA,0.104
3,CACGCTAG,0.115
4,ACTAGTCA,0.0985
5,AAGTCAAA,0.084
6,ACACGACT,0.411
7,AGGTAAGG,0.101
8,ACGGCAGT,0.418
9,CTGGCGTA,0.106
10,CACACGCC,0.207
11,CACGCCAG,0.0856
12,ACGCCACC,0.145
13,AAGACCAA,0.0878

# Target: T3, GST-ANAC055(1-171) (Arabidopsis thaliana, UniProt Q9LDY8 1-171)
# T3 sequence: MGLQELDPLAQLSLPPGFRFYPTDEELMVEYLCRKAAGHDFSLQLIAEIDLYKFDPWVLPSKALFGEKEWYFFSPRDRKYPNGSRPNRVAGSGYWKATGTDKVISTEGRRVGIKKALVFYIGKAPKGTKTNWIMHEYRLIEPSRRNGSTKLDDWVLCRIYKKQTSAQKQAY
# Assay: as above
# Settings: protein: recombinant; tags: GST; chain copies: 2; dsDNA, one strand shown
# Procedure, shortened: as §1
row,Sequence,binding signal [E-score]
1,ACAGTCAA,0.0601
2,ACTCAACC,0.0786
3,ACGCCACG,0.14
4,CACGCTAG,0.101
5,CTTTTGAC,0.114
6,AAAGGTAA,0.192
7,ACTAGTCA,0.134
8,TACGCGAA,0.0984
9,ATTGACCA,0.072
10,GTATTGAC,0.0594
11,AAGGAAGC,0.0894
12,ACACGACT,0.364
13,ACGGCAGT,0.311
14,CTGGCGTA,0.0635
15,CACACGCC,0.124
16,ACGCCACC,0.0815
17,AAGACCAA,0.172

# Target: T4, GST-ATAF1 NAC domain (Arabidopsis thaliana, UniProt Q39013 7-158)
# T4 sequence: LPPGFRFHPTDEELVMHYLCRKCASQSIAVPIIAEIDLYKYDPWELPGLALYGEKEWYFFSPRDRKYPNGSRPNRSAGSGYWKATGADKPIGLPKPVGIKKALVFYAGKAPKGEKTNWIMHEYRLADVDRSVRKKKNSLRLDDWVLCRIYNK
# Assay: as above
# Settings: protein: recombinant; tags: GST; chain copies: 2; dsDNA, one strand shown
# Procedure, shortened: as §1
row,Sequence,binding signal [E-score]
1,ACAGTCAA,0.081
2,GCACTCAA,0.0807
3,ACCTTACC,0.0631
4,CTACGCCA,0.057
5,ACTCAACC,0.117
6,ACGCCACG,0.0586
7,CTTTTGAC,0.168
8,ACTAGTCA,0.0655
9,GAGGAAAC,0.0627
10,TACGCGAA,0.119
11,ATTGACCA,0.107
12,AAGTCAAA,0.16
13,ACACGACT,0.336
14,ACGGCAGT,0.212
15,CACACGCC,0.145
16,ACGCCACC,0.262
17,AAGACCAA,0.105
